Data on one molecule can be found in PubChem BioAssay (NCATS).

Structures are written as SMILES. Inconclusive results are not listed. Calls of active or inactive are those of the source. The call rests on the fitted dose curve.

The test in a line: S16 Schwann cell PMP22 intronic element beta-lactamase assay (AID 624044). Further: nearly all actives have a fitted effect of over 15% in size. In short, it runs like this: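 Rat S16 Schwann cells with beta-Lac driven by a PMP22 intronic element, compound-treated 24 h at 37 °C. LiveBLAzer FRET B/G read: 460 nm normalized to potassium clavulanate vs DMSO; 535 nm FRET as viability; concentration-effect curves classified.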
Potency means the concentration at half of the fitted maximal effect.

As to `Oc1cc[c]([Hg][Cl])cc1`, the Potency was 2.24 µM (active).
